Test results: PubChem BioAssay (EPA / NIEHS)
Calls of active or inactive are those of the source. How the source made its calls: active means hit-call score of the fitted dose curve at least 0.9, where 1 is the maximum; inactive means score below 0.9.

Experiments:
Conditions in all cases: mRNA level, 48 h; actives raise or lower the signal
[1] = read-out: Ezrin (EZR), EZR (gene 7430); assay: LTEA_HepaRG_EZR: Life Technologies and Expression Analysis (LTEA) Assay for Ezrin (EZR) using HepaRG (AID 2283491)
How it was run: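 HepaRG, 48 h chemical exposure, 8-pt half-log series from 100 uM, 0.5% DMSO vehicle, duplicates. Read-out: EZR mRNA by TaqMan qRT-PCR (Fluidigm array), housekeeping-normalized; bidirectional curve fit vs DMSO baseline.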

[2] = read-out: Cytochrome P450 3A7 (Homo sapiens) (UniProt P24462); assay: LTEA_HepaRG_CYP3A7: Life Technologies and Expression Analysis (LTEA) Assay for CYP3A7 using HepaRG (AID 2283492)
How it was run: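 Human HepaRG liver cells, 48 h post-plating, switched to serum-free induction medium and exposed in duplicate for 48 h. Dosing: 100 uM top, half-log dilutions, 8 points, 0.5% DMSO vehicle. Read-out: CYP3A7 mRNA, gain or loss fitted against DMSO baseline.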

[3] = read-out: Fatty Acid-Binding Protein 1 (FABP1), FABP1 (gene 2168); assay: LTEA_HepaRG_FABP1: Life Technologies and Expression Analysis (LTEA) Assay for Fatty Acid-Binding Protein 1 (FABP1) using HepaRG (AID 2283494)
How it was run: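 HepaRG, 48 h post-plating switched to serum-free induction medium, then dosed 48 h (duplicate, 8 pts, ≤100 uM, 0.5% DMSO). RNA → Fluidigm TaqMan qRT-PCR, FABP1 normed to ACTB/GAPDH/POLR2A. Bidirectional curve fit vs DMSO.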

[4] = read-out: Cytochrome P450 7A1 (Homo sapiens) (UniProt P22680); assay: LTEA_HepaRG_CYP7A1: Life Technologies and Expression Analysis (LTEA) Assay for Cytochrome P450 7A1 (CYP7A1) using HepaRG (AID 2283496)
How it was run: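 HepaRG cells plated 48 h, then switched to serum-free induction medium and exposed in duplicate for 48 h to 8-point half-log series from 100 uM in 0.5% DMSO. CYP7A1 mRNA by qRT-PCR (TaqMan), normalized to ACTB/GAPDH/POLR2A; bidirectional fit versus DMSO.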

[5] = read-out: growth arrest and DNA damage 45 (GADD45G), GADD45G (gene 10912); assay: LTEA_HepaRG_GADD45G: Life Technologies and Expression Analysis (LTEA) Assay for growth arrest and DNA damage 45 (GADD45G) using HepaRG (AID 2283499)
How it was run: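 Gain or loss of GADD45G mRNA, quantified by TaqMan qRT-PCR against three housekeeping genes, is fitted in both directions relative to 0.5% DMSO. Human HepaRG cultures receive test chemical for 48 h at up to 100 uM.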

[6] = read-out: Glutamate-cysteine ligase regulatory (GCLM), GCLM (gene 2730); assay: LTEA_HepaRG_GCLM: Life Technologies and Expression Analysis (LTEA) Assay for Glutamate-cysteine ligase regulatory (GCLM) using HepaRG (AID 2283500)
How it was run: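 Differentiated HepaRG cells exposed 48 h in serum-free induction medium to eight half-log concentrations up to 100 uM (0.5% DMSO). GCLM mRNA by TaqMan qRT-PCR, normalized to ACTB, GAPDH and POLR2A; bidirectional fit versus DMSO.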

[7] = read-out: Glutathione S-transferase M3 (GSTM3), GSTM3 (gene 2947); assay: LTEA_HepaRG_GSTM3: Life Technologies and Expression Analysis (LTEA) Assay for Glutathione S-transferase M3 (GSTM3) using HepaRG (AID 2283501)
How it was run: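 HepaRG, plated 48 h, then serum-free induction medium; test chemical 48 h, duplicate; 100 uM top, half-log x8, 0.5% DMSO. Read-out: GSTM3 mRNA (TaqMan qRT-PCR, Fluidigm array). Bidirectional fit vs DMSO.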

[8] = read-out: Hypoxia-inducible factor 1-alpha (Homo sapiens) (UniProt Q16665); assay: LTEA_HepaRG_HIF1A: Life Technologies and Expression Analysis (LTEA) Assay for Hypoxia-inducible factor 1 (HIF1A) Trancription factor using HepaRG (AID 2283503)
How it was run: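 Differentiated HepaRG cells in serum-free induction medium exposed 48 h, in duplicate, to 8-point half-log series from 100 uM in 0.5% DMSO. HIF1A mRNA measured by TaqMan qRT-PCR, normalized to ACTB/GAPDH/POLR2A, fitted bidirectionally versus DMSO.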

[9] = read-out: 3-Hydroxy-3-Methylglutaryl-CoA Synthase 2 (HMGCS2), HMGCS2 (gene 3158); assay: LTEA_HepaRG_HMGCS2: Life Technologies and Expression Analysis (LTEA) Assay for 3-Hydroxy-3-Methylglutaryl-CoA Synthase 2 (HMGCS2) using HepaRG (AID 2283504)
How it was run: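 HepaRG, plated 48 h then switched to serum-free induction media; cmpd 8-pt, max 100 uM, 1/2-log, 0.5% DMSO, n=2, 48 h. HMGCS2 mRNA by Fluidigm TaqMan qRT-PCR, ACTB/GAPDH/POLR2A norm; bidirectional fit vs DMSO.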

HGF (gene 3082) = assay: LTEA_HepaRG_HGF: Life Technologies and Expression Analysis (LTEA) Assay for Hepatocyte Growth Facto (HGF) using HepaRG (AID 2283505)
How it was run: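 Read-out is HGF transcript level by qRT-PCR, normalized to three housekeeping genes, fitted bidirectionally against 0.5% DMSO vehicle. Human HepaRG cells received test chemicals for 48 h at up to 100 uM.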

[10] = read-out: Insulin Like Growth Factor 1 (IGF1), IGF1 (gene 3479); assay: LTEA_HepaRG_IGF1: Life Technologies and Expression Analysis (LTEA) Assay for Insulin Like Growth Factor 1 (IGF1) using HepaRG (AID 2283506)
How it was run: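 Differentiated HepaRG cells in serum-free induction medium, exposed 48 h in duplicate to 8 half-log concentrations up to 100 uM in 0.5% DMSO. IGF1 mRNA by Fluidigm qRT-PCR, normalised to ACTB, GAPDH and POLR2A.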

[11] = read-out: Intercellular Adhesion Molecule 1 (ICAM1), ICAM1 (gene 3383); assay: LTEA_HepaRG_ICAM1: Life Technologies and Expression Analysis (LTEA) Assay for Intercellular Adhesion Molecule 1 (ICAM1) using HepaRG (AID 2283507)
How it was run: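 Readout is qRT-PCR mRNA level, normalized to three housekeeping genes and fitted bidirectionally against 0.5% DMSO vehicle. Human HepaRG cultures received compound for 48 h, top concentration 100 uM with half-log dilutions.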

[12] = read-out: Insulin-like growth factor-binding protein 1 (IGFBP1), IGFBP1 (gene 3484); assay: LTEA_HepaRG_IGFBP1: Life Technologies and Expression Analysis (LTEA) Assay for Insulin-like growth factor-binding protein 1 (IGFBP1) using HepaRG (AID 2283508)
How it was run: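 Thawed HepaRG cells are plated for 48 h, switched to serum-free induction medium, then dosed in duplicate for another 48 h (100 uM top, half-log steps). Lysates in RLT go to qRT-PCR, and gain or loss of signal is fitted relative to vehicle.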

[13] = read-out: Interleukin 6 (IL6), IL6 (gene 3569); assay: LTEA_HepaRG_IL6: Life Technologies and Expression Analysis (LTEA) Assay for Interleukin 6 (IL6) using HepaRG (AID 2283509)
How it was run: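 HepaRG, ~100,000 cells/well, 48 h pre-culture; serum-free induction medium; cmpd 8-pt half-log from 100 uM, 0.5% DMSO, duplicate, 48 h. Lysis in RLT, TaqMan qRT-PCR; gain or loss vs DMSO.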

[14] = read-out: Interleukin 6 Receptor (IL6R), IL6R (gene 3570); assay: LTEA_HepaRG_IL6R: Life Technologies and Expression Analysis (LTEA) Assay for Interleukin 6 Receptor (IL6R) using HepaRG (AID 2283510)
How it was run: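 Differentiated HepaRG cells, plated 48 h, then exposed in duplicate for 48 h in serum-free induction medium to 8 half-log concentrations (top 100 uM, 0.5% DMSO). IL6R mRNA measured by TaqMan qRT-PCR, normalized to ACTB/GAPDH/POLR2A; bidirectional fit vs DMSO.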

[15] = read-out: Potassium channel subfamily K member 1 (KCNK1), KCNK1 (gene 3775); assay: LTEA_HepaRG_KCNK1: Life Technologies and Expression Analysis (LTEA) Assay for Potassium channel subfamily K member 1 (KCNK1) using HepaRG (AID 2283511)
How it was run: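 Gain or loss of KCNK1 mRNA is the read-out, quantified by qRT-PCR against three housekeeping genes after 48 h chemical treatment of human HepaRG liver cells. Concentrations ran from 100 uM downward in half-log steps, vehicle 0.5% DMSO.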

[16] = read-out: Keratin 19 (KRT19), KRT19 (gene 3880); assay: LTEA_HepaRG_KRT19: Life Technologies and Expression Analysis (LTEA) Assay for Keratin 19 (KRT19) using HepaRG (AID 2283512)
How it was run: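 KRT19 transcript levels, measured by Fluidigm qRT-PCR against three housekeeping genes, are fitted for gain or loss of signal relative to DMSO. Human HepaRG cells receive test chemicals (top 100 uM, half-log steps, 0.5% DMSO) for 48 hours.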

[17] = read-out: Heat shock 70 kDa protein 1 (HSPA1A), gene 3303; assay: LTEA_HepaRG_HSPA1A: Life Technologies and Expression Analysis (LTEA) Assay for Heat shock 70 kDa protein 1 (HSPA1A) using HepaRG (AID 2283502)
How it was run: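 Human HepaRG cells in serum-free induction medium were exposed in duplicate for 48 h to 8 half-log concentrations, highest 100 uM, in 0.5% DMSO. HSPA1A mRNA read by TaqMan qRT-PCR, normalized to ACTB, GAPDH, POLR2A, fitted bidirectionally against DMSO.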

Measured: AC50

Sequence of Hypoxia-inducible factor 1-alpha (Homo sapiens) (Q16665 whole entry, looked up): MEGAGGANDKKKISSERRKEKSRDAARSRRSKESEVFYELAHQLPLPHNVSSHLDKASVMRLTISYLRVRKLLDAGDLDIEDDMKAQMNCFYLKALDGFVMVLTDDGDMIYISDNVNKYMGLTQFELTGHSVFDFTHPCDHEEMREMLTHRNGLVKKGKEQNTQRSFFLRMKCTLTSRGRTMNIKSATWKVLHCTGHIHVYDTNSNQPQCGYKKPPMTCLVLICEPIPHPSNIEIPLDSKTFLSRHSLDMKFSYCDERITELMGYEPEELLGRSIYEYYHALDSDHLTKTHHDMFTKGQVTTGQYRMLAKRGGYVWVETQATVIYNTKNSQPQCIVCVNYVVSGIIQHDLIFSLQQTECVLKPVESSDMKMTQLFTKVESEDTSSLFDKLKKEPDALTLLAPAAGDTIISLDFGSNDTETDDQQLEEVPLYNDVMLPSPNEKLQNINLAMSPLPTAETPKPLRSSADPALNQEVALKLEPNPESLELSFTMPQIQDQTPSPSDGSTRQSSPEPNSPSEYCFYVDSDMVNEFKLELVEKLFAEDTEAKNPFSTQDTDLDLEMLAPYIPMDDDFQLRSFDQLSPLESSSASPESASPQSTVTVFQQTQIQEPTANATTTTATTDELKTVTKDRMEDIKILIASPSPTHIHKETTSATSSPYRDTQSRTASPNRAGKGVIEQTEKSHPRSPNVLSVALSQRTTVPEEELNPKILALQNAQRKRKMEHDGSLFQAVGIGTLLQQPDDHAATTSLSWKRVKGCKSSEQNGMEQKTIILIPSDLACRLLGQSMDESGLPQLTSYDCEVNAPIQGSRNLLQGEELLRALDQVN
Sequence of Cytochrome P450 3A7 (Homo sapiens) (P24462 whole entry, looked up): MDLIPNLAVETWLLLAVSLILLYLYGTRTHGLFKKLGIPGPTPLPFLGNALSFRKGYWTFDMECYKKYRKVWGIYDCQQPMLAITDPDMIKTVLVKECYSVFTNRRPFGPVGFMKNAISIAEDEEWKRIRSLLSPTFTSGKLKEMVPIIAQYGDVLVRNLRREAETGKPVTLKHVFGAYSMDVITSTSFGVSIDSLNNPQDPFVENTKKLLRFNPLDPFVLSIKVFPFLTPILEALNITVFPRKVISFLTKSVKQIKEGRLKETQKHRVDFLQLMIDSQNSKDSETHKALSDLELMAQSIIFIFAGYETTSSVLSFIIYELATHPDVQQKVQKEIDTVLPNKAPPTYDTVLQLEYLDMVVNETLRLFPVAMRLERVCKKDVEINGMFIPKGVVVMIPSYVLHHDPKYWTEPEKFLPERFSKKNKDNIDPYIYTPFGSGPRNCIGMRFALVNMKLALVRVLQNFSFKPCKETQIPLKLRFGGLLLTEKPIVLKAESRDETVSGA

CCOP(=S)(Oc1ccc([N+](=O)[O-])cc1)c1ccccc1 (stereo unspecified)
active: [2] 2.87 µM | [3] 12.7 µM | [5] 65.7 µM | [12] 5.97 µM | [16] 15.9 µM
not listed: [17]
inactive: all other assays above

CC(C)(C)OOC(C)(C)C
inactive: all assays above

CCOC(=O)c1ccccc1C(=O)OCC
inactive: all assays above

CC(Cl)(Cl)C(=O)O
inactive: all assays above

CC(C)(C)c1ccc(O)cc1
not listed: [2] | [4] | HGF (gene 3082)
inactive: all other assays above

COCCOCCO
not listed: [2]
inactive: all other assays above

CCCN(CCC)c1c([N+](=O)[O-])cc(C(C)C)cc1[N+](=O)[O-]
active: [3] 9.92 µM | [4] 50 µM | [6] 9.92 µM | [7] 3.04 µM | [17] 16.7 µM | [10] 71.1 µM
inactive: all other assays above

O=C(O)C1C(C(=O)O)C2(Cl)C(Cl)=C(Cl)C1(Cl)C2(Cl)Cl (stereo unspecified)
not listed: [8]
inactive: all other assays above

c1ccc(OP(Oc2ccccc2)Oc2ccccc2)cc1
inactive: all assays above

c1ccc2c(c1)Nc1ccccc1S2
active: [3] 50 µM | [4] 20.2 µM | [10] 50 µM | [16] 41.5 µM
inactive: all other assays above

Cc1ccc(O)cc1C
not listed: [2] | [4] | HGF (gene 3082)
inactive: all other assays above

CSC(C)(C)C=NO
not listed: [14]
inactive: all other assays above

O=[N+]([O-])c1ccccc1
not listed: [4]
inactive: all other assays above

CCOP(=S)(OCC)SCSCC
inactive: all assays above

Nc1ccc2ccccc2c1
active: [3] 18.9 µM | [16] 5.98 µM
inactive: all other assays above

Cc1cccc(N)c1
not listed: [4]
inactive: all other assays above

ClC(Cl)c1ccccc1
inactive: all assays above

CCOS(=O)(=O)OCC
inactive: all assays above

CCCCN(CCCC)SN(C)C(=O)Oc1cccc2c1OC(C)(C)C2
active: [2] 4.49 µM | [4] 50 µM
inactive: all other assays above

O=P(Oc1ccccc1)(Oc1ccccc1)Oc1ccccc1
active: [2] 12.6 µM | [5] 50 µM | [6] 50 µM | [10] 4.15 µM | [12] 37.8 µM | [16] 0.981 µM
not listed: [8] | [9]
inactive: all other assays above

CCC1(c2ccccc2)C(=O)N=C(O)NC1=O (stereo unspecified)
active: [2] 41.3 µM
inactive: all other assays above

O=P1(N(CCCl)CCCl)NCCCO1 (stereo unspecified)
not listed: [8]
inactive: all other assays above
